MEKK3 PB1 HTS – modulators of MEKK3-MEK5 PB1 binding, primary screen, biochemical, wildtype MEKK3, multiplex bead flow cytometry, Alexa488-MEK5; bead-based flow cytometry, Alexa488-MEK5 binding to MEKK3; actives lie on both sides; 0 = blocked by unlabeled MEK5, 100 = vehicle; binding response (% of control), % at 10 µM; 290,000 tested, 1.4% active; AID 1529, 2009;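 active means binding response more than 3 SD above or below the average of its plate-row segment, actives on both sides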;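 further: Alexa488 bead fluorescence after subtracting the streptavidin-only scavenger bead signal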
GRK2 inh – compounds blocking aptamer binding on GRK2 – biochemical, human GRK2, bead flow cytometry, HTS, primary screen; Beta-adrenergic receptor kinase 1 (Homo sapiens), P25098; FAM-aptamer displacement from GRK2; inhibition of aptamer binding, % at 10 µM; 330,000 tested, 0.59% active;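 active means inhibition of aptamer binding above 40%, roughly 3 SD of noise, on plates passing a quality check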;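 further: median bead fluorescence of bound FAM aptamer so fluorescent compounds give negative values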
Target sequence (P25098 whole entry, looked up): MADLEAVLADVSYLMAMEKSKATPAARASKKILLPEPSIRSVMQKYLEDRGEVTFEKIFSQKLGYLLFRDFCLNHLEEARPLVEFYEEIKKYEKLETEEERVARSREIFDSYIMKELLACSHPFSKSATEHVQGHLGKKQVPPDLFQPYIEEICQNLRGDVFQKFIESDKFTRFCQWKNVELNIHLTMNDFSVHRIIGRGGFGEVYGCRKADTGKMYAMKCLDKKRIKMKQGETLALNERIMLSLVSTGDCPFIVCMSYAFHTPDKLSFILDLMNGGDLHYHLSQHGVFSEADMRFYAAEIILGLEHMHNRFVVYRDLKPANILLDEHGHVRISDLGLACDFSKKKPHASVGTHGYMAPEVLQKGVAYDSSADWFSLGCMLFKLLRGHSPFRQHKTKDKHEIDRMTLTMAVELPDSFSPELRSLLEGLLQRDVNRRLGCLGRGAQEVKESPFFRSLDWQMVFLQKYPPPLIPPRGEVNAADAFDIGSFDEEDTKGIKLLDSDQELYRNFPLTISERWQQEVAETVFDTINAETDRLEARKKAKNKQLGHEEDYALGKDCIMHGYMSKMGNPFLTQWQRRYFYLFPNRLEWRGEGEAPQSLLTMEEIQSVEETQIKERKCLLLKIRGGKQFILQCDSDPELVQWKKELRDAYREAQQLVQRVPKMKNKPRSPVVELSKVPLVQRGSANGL
MEKK2mut PB1 HTS – MEK5 binding signal on mutant MEKK2 PB1, primary screen, biochemical, multiplex bead flow cytometry, Alexa488-MEK5 | Alexa488-MEK5 binding to MEKK2 mutant | percent response, % at 10 µM | 290,000 tested, 0.35% active | AID 1530, 2009; in the data active means percent response above about 24%, passing the limit was not always enough
MEKK2wt PB1 HTS – modulators of MEK5 binding to wildtype MEKK2, primary screen, biochemical, multiplex bead flow cytometry, Alexa488-MEK5; Mitogen-activated protein kinase kinase kinase 2 (Homo sapiens), Q9Y2U5; Alexa488-MEK5 binding to MEKK2 WT; actives lie on both sides; binding response (% of control), % at 10 µM; 290,000 tested, 1.1% active; AID 1531, 2009; in the data active means binding response below about 67% or above about 130%
MEKK2wt confirm – modulators of MEK5 binding to wildtype MEKK2, confirmation, biochemical, single concentration, multiplex bead flow cytometry; shares compounds with MEKK3 PB1 HTS; Alexa488-MEK5 binding to MEKK2 WT; actives lie on both sides; binding response (% of control), % at 10 µM; 5,900 tested, 2.4% active; AID 1892, 2009; in the data active means binding response below about 16% or above about 210%; inactive means in between
MEKK2mut confirm – mutant MEKK2 PB1-MEK5 binding signal retest – biochemical, single concentration, multiplex bead flow cytometry, confirmation; shares compounds with MEKK3 PB1 HTS; 5,900 tested, 2% active; AID 1893, 2009; Alexa488-MEK5 binding to MEKK2 mutant; percent response, % at 10 µM; in the data active means percent response mostly above about 71%, no sharp cut-off; inactive means mostly below about 38%;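 further: higher means compound restores mutant binding toward wildtype level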
MEKK3 confirm – MEKK3 wild-type PB1 binding to MEK5, inhibitors, confirmation, biochemical, bead multiplex flow cytometry, single concentration, wildtype. shares compounds with MEKK3 PB1 HTS. Alexa488-MEK5 binding to MEKK3; stronger effect = lower value. binding response (% of control), % at 10 µM. 5,900 tested, 1.8% active;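 active means binding response below 72% of control, or above a set upper limit, though filed actives all read lower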
Each line names hits and unclear results; the compound was inactive in the other large screens (follow-up assays come after a bar, where shown); [ ] = dose if it differs, or a comment. This is a sample that favours compounds with a hit; in the whole collection about 2.5% have one here.

Cc1cccc(C(=O)OCC(=O)N(C)CC(=O)Nc2ccc(Cl)c(C(F)(F)F)c2)c1	none (no result: MEKK3 PB1 HTS, MEKK2mut PB1 HTS, MEKK2wt PB1 HTS)
CCc1ccc(-c2cnc3nc[nH]c(=O)c3n2)cc1	none (no result: MEKK3 PB1 HTS, MEKK2mut PB1 HTS, MEKK2wt PB1 HTS)
COc1ccc(C(=O)N2CCN(Cc3ccc4c(c3)OCO4)CC2)cc1OC	none
CCCCCCCCCn1c2c(c(=N)c3c1CCC3)CCCC2	MEKK2wt PB1 HTS 177 (no result: GRK2 inh) | MEKK2wt confirm inactive | MEKK2mut confirm inactive | MEKK3 confirm inactive
COC(=O)CSC1=C(C#N)C(c2ccccc2)CC(=O)N1 (stereo not given)	MEKK3 PB1 HTS 2.0[inhibitor], MEKK2wt PB1 HTS -2.0[inhibitor] | MEKK2wt confirm inactive | MEKK2mut confirm inactive | MEKK3 confirm inactive
COC(=O)Nc1ccc(S(=O)(=O)N2CCN(C)CC2)cc1	none
COc1ccc(CNC(=O)CSc2nnc3c(Cl)cc(C(F)(F)F)cn23)cc1OC	none
CCOC(=O)NC(=O)CSc1nnnn1-c1ccc(C)cc1	MEKK3 PB1 HTS 2.0[inhibitor], MEKK2wt PB1 HTS 2.0[inhibitor] | MEKK2wt confirm inactive | MEKK2mut confirm inactive | MEKK3 confirm inactive
CCN1CCC(CNCc2cn(-c3ccc(OC)cc3)nc2-c2ccccc2Cl)C1 (stereo not given)	MEKK2wt PB1 HTS 180 | MEKK2wt confirm inactive | MEKK2mut confirm inactive | MEKK3 confirm inactive
COc1ccc(-c2nn(-c3ccccc3)cc2/C=C/C(=O)OCC(=O)Nc2cccc(C#N)c2)cc1	MEKK3 PB1 HTS 130 | MEKK2wt confirm inactive | MEKK2mut confirm inactive | MEKK3 confirm inactive
Brc1ccc(-c2nnc3ccc(N4CCN(c5ccccc5)CC4)nn23)cc1	MEKK3 PB1 HTS 0.0[inhibitor], MEKK2wt PB1 HTS -1.0[inhibitor] | MEKK2wt confirm inactive | MEKK2mut confirm inactive | MEKK3 confirm inactive
Cc1ccc(CCN2CC(C(=O)NCCCN3CCC(C)CC3)CC2=O)cc1 (stereo not given)	none
CCCN(CCC)CCNC(=O)c1cc2c(-c3ccccc3F)nn(C)c2s1	none
CCOc1ccc(CN2CCN(Cc3cccn3-c3nccs3)CC2CCO)cc1 (stereo not given)	none
CCOC(=O)C(NC(=O)NCc1ccc(OC)cc1)(OCC)C(F)(F)F (stereo not given)	none
CCOC(=O)NCc1ccc2[nH]c(C)cc2c1	none
COc1ccc(C(=O)NCc2nnc(SCC(=O)Nc3ccccc3F)o2)cc1	MEKK3 PB1 HTS 3.0[inhibitor], MEKK2wt PB1 HTS 3.0[inhibitor] | MEKK2wt confirm inactive | MEKK2mut confirm inactive | MEKK3 confirm inactive
CCc1noc(C)c1C(=O)N(C)CC(=O)Nc1ccc(Br)cc1C	none (no result: MEKK3 PB1 HTS, MEKK2mut PB1 HTS, MEKK2wt PB1 HTS)
O=[N+]([O-])c1ccc(N/N=C/c2c[nH]c3ccccc23)c(S(=O)(=O)Nc2ccc(Cl)cc2)c1	none (no result: MEKK3 PB1 HTS, MEKK2mut PB1 HTS, MEKK2wt PB1 HTS)
CC(Sc1nc(-c2ccccc2)cs1)C(=O)Nc1ccc(Cl)cn1 (stereo not given)	MEKK3 PB1 HTS 149 | MEKK2wt confirm inactive | MEKK2mut confirm inactive | MEKK3 confirm inactive
COCCN(C(=O)c1csnn1)C(C(=O)NC1CCCC1)c1ccccc1F (stereo not given)	none
O=C(CC(c1ccco1)S(=O)(=O)c1ccccc1)c1ccccc1 (stereo not given)	MEKK3 PB1 HTS 136 | MEKK2wt confirm inactive | MEKK2mut confirm inactive | MEKK3 confirm inactive
CCCC(CCC)C(=O)Nc1ccc2c(c1)N(C(=O)CCN1CCN(C)CC1)c1ccccc1CC2	none
CCN(CC)c1ccc(C=C(c2nnnn2-c2ccc(C)cc2)c2nnnn2-c2ccc(C)cc2)cc1	MEKK3 PB1 HTS 131 | MEKK2wt confirm inactive | MEKK2mut confirm inactive | MEKK3 confirm inactive
CS(=O)(=O)N1CCN(C(=O)Cc2cccs2)CC1	MEKK3 PB1 HTS 63[inhibitor] | MEKK2wt confirm inactive | MEKK2mut confirm inactive | MEKK3 confirm inactive
COc1ccc(NC(=O)C23CC4CC(C2)CC(c2ccc(C)cc2)(C4)C3)cc1	MEKK3 PB1 HTS 150 | MEKK2wt confirm inactive | MEKK2mut confirm inactive | MEKK3 confirm inactive
